Test results published in PubChem BioAssay (NCATS).
“And” between values parts separate entries of the source, which are not always exact repeats. Equal entries are not always repeated. Inconclusive results are not listed. The source made the active and inactive calls. Calls come from the whole dose curve; as a rule, active = well fitted curve in the direction sought with a large enough effect; inconclusive = small, poorly fitted or top-dose-only effect, or another doubt; inactive = no such curve, though single readings can be large; an effect the other way counts as inactive or inconclusive.

Legend:
[1] = qHTS of pediatric cancer cell lines to identify multiple opportunities for drug repurposing: Primary screen for DAOY cells (AID 1347090); note: nearly all actives have a fitted effect of over 55% in size;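 for activity change, negative = cytotoxic: series mostly up to about 46 µM; plate controls were DMSO for no effect and bortezomib for full effect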
Summary of the method: (§1)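 Cell viability, CellTiter-Glo luminescence; 500-1,000 cells/well, 8- or 11-point titration, 48 h compound exposure at 37 degrees C, 5% CO2. Controls: DMSO neutral, bortezomib 2.3 µM final as positive.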

[2] = qHTS of pediatric cancer cell lines to identify multiple opportunities for drug repurposing: Primary screen for SJ-GBM2 cells (AID 1347091);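 for activity change, negative = cytotoxic: plate controls were DMSO neutral control for no effect and bortezomib for full effect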
Summary of the method: as §1

[3] = qHTS of pediatric cancer cell lines to identify multiple opportunities for drug repurposing: Primary screen for A673 cells (AID 1347092); note: nearly all actives have a fitted effect of over 45% in size; for activity change, negative = cytotoxic: % is set by controls: 0 for no effect and ±100 for the full control effect
Summary of the method: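 Cells are plated, rested 5 h, dosed by pintool, incubated 48 h, then lysed with CellTiter-Glo and read by luminescence. DMSO is the neutral control; bortezomib at 2.3 uM final is the positive control.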

[4] = qHTS of pediatric cancer cell lines to identify multiple opportunities for drug repurposing: Primary screen for SK-N-MC cells (AID 1347093);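 for activity change, negative = cytotoxic: series mostly up to about 46 µM; plate controls were DMSO neutral control for no effect and bortezomib for full effect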
Summary of the method: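 Metabolically active cells were quantified by ATP-dependent luminescence (CellTiter-Glo, 15 min at room temperature) following 48 h treatment. Cells had been plated at 500-1,000 per well and settled for 5 h beforehand.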

[5] = qHTS of pediatric cancer cell lines to identify multiple opportunities for drug repurposing: Primary screen for NB-EBc1 cells (AID 1347095);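 for activity change, negative = cytotoxic: plate controls were DMSO neutral control for no effect and bortezomib for full effect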
Summary of the method: (§2)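 Luminescence from CellTiter-Glo served as readout of metabolically active cells after 48 h compound exposure. Titrations: MIPE 11-point, from 0.78 nM; NPC 8-point, from 0.59 nM (final). Concentration-response curves came straight from the primary screen.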

[6] = qHTS of pediatric cancer cell lines to identify multiple opportunities for drug repurposing: Primary screen for U-2 OS cells (AID 1347096); note: nearly all actives have a fitted effect of over 50% in size;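 for activity change, negative = cytotoxic: plate controls were DMSO wells for no effect and bortezomib positive control wells for full effect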
Summary of the method: (§3)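 Cells (500-1,000/well) rested 5 h, then received compounds for 48 h; metabolically active cells were measured by CellTiter-Glo luminescence. Final concentrations spanned up to 46 µM (MIPE, 11-point) or 0.59 nM-46 µM (NPC, 8-point) in primary screens, 11-point in follow-ups.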

[7] = qHTS of pediatric cancer cell lines to identify multiple opportunities for drug repurposing: Primary screen for Saos-2 cells (AID 1347097); note: nearly all actives have a fitted effect of over 40% in size; for activity change, negative = cytotoxic: % is set by controls: 0 for no effect and ±100 for the full control effect
Summary of the method: as §2

[8] = qHTS of pediatric cancer cell lines to identify multiple opportunities for drug repurposing: Primary screen for BT-37 cells (AID 1347094);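 for activity change, negative = cytotoxic: series mostly up to about 57 µM; plate controls were DMSO for no effect and bortezomib for full effect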
Summary of the method: as §2

[9] = qHTS of pediatric cancer cell lines to identify multiple opportunities for drug repurposing: Primary screen for SK-N-SH cells (AID 1347098); note: nearly all actives have a fitted effect of over 65% in size; for activity change, negative = cytotoxic: % is set by controls: 0 for no effect and ±100 for the full control effect
Summary of the method: as §3

[10] = qHTS of pediatric cancer cell lines to identify multiple opportunities for drug repurposing: Primary screen for NB1643 cells (AID 1347099); note: nearly all actives have a fitted effect of over 50% in size;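 for activity change, negative = cytotoxic: plate controls were DMSO neutral control for no effect and bortezomib positive control for full effect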
Summary of the method: as §2
Potency is the fitted concentration of half-maximal effect.

CN(C)CCN(C)CCc1ccc(Cl)c(Cl)c1
inactive: Potency [1] | Potency [2] | Potency [3] | Potency [5] | Potency [6] | Potency [7]
active: Potency [4] 14.8 µM

CCCN1CCC[C@@H]2Cc3nc(N)ncc3C[C@H]21
inactive: Potency [1] | Potency [2] | Potency [3] | Potency [4] | Potency [8] | Potency [5] | Potency [6] | Potency [9] | Potency [10]

NP(N)(=O)NC(=O)c1ccc(F)cc1
inactive: Potency [1] | Potency [2] | Potency [3] | Potency [4] | Potency [8] | Potency [5] | Potency [6] | Potency [7] | Potency [9] | Potency [10]

COC[C@H]1OC(=O)c2coc3c2[C@@]1(C)C1=C(C3=O)C2CCC(=O)[C@@]2(C)C[C@H]1OC(C)=O (stereo partly specified)
active: Potency [1] 18.7 µM | Potency [2] 0.264 µM | Potency [3] 4.69 µM | Potency [4] 1.05 µM | Potency [5] 0.833 µM | Potency [7] 4.69 µM | Potency [10] 11.8 µM

C[C@]12CC[C@H]3[C@@H](CCC4=CC(=O)CC[C@@H]43)[C@@H]1CC[C@@H]2OC(=O)CCc1ccccc1
inactive: Potency [1] | Potency [2] | Potency [3] | Potency [4] | Potency [8] | Potency [5] | Potency [6] | Potency [9] | Potency [10]

CC(=O)[C@H]1CC[C@H]2[C@@H]3CC[C@H]4C[C@](C)(O)CC[C@]4(C)[C@H]3CC[C@]12C
inactive: Potency [1] | Potency [2] | Potency [3] | Potency [4] | Potency [8] | Potency [5] | Potency [6] | Potency [7] | Potency [9] | Potency [10]

O=C(O)c1ccc2[nH]cc(CCCCN3CC=C(c4ccccc4)CC3)c2c1
inactive: Potency [1] | Potency [2] | Potency [3] | Potency [4] | Potency [8] | Potency [6] | Potency [9] | Potency [10]

CN(C)[C@@H]1C(=O)C(C(N)=O)=C(O)[C@@]2(O)C(=O)C3=C(O)c4c(O)cccc4[C@@](C)(O)[C@H]3C[C@@H]12
inactive: Potency [1] | Potency [2] | Potency [3] | Potency [4] | Potency [5] | Potency [6] | Potency [7] | Potency [9]

C=CCN1CC[C@]23c4c5ccc(O)c4O[C@H]2C(=O)CC[C@@]3(O)[C@H]1C5
inactive: Potency [1] | Potency [2] | Potency [3] | Potency [4] | Potency [8] | Potency [5] | Potency [6] | Potency [7] | Potency [9] | Potency [10]

Clc1ccc(CCC(Cn2ccnc2)Sc2c(Cl)cccc2Cl)cc1 (stereo unspecified)
active: Potency [3] 23.5 µM | Potency [4] 23.5 µM | Potency [5] 21.1 µM
inactive: Potency [1] | Potency [2]

O=c1oc2ccccc2c(O)c1C(CC(O)c1ccc(-c2ccc(Br)cc2)cc1)c1ccccc1 (stereo unspecified)
inactive: Potency [1] | Potency [2] | Potency [3] | Potency [8] | Potency [5] | Potency [6] | Potency [7] | Potency [9] | Potency [10]

O=P1(NCCCl)OCCCN1CCCl (stereo unspecified)
inactive: Potency [1] | Potency [4] | Potency [8] | Potency [5] | Potency [6] | Potency [7] | Potency [9] | Potency [10]

COc1ccc2c(c1OC)CN1CCc3cc4c(cc3C1C2)OCO4 (stereo unspecified)
active: Potency [8] 17.2 µM
inactive: Potency [1] | Potency [2] | Potency [5] | Potency [6] | Potency [7] | Potency [9] | Potency [10]

COc1ccc(Cc2nccc3cc(OC)c(OC)cc23)cc1OC
inactive: Potency [6] | Potency [7] | Potency [9] | Potency [10]

NCC(CC(=O)O)c1ccc(Cl)cc1 (stereo unspecified)
inactive: activity change, negative = cytotoxic [1] -6.69% [at 0.597 µM] | activity change, negative = cytotoxic [2] -1.55% [at 0.597 µM] | activity change, negative = cytotoxic [3] -10.9% [at 0.597 µM] | activity change, negative = cytotoxic [8] -2.84% [at 0.745 µM] | activity change, negative = cytotoxic [5] -3.28% [at 0.597 µM] | activity change, negative = cytotoxic [6] -3.85% [at 0.597 µM] | activity change, negative = cytotoxic [10] -5.29% [at 0.597 µM]

c1ccc2c(c1)OCC(C1=NCCN1)O2 (stereo unspecified)
inactive: Potency [6]
active: Potency [1] 26.6 µM | Potency [3] 13.3 µM | Potency [4] 18.8 µM | Potency [7] 23.7 µM | Potency [9] 13.7 µM | Potency [10] 23.7 µM

Cn1cc(C2=C(c3cn(C4CCN(Cc5ccccn5)CC4)c4ccccc34)C(=O)NC2=O)c2ccccc21
inactive: Potency [1] | Potency [8] | Potency [6] | Potency [9] | Potency [10]
active: Potency [3] 3.72 µM

CC[C@@H](CO)NC(=O)[C@@H]1C=C2c3cccc4c3c(cn4C)C[C@H]2N(C)C1
inactive: Potency [1] | Potency [2] | Potency [4] | Potency [8] | Potency [5] | Potency [6] | Potency [7] | Potency [9]

COc1ccc(C(CN(C)C)C2(O)CCCCC2)cc1 (stereo unspecified)
inactive: Potency [1] | Potency [2] | Potency [3] | Potency [8] | Potency [5] | Potency [6] | Potency [7] | Potency [9] | Potency [10]

COC[C@@H](NC(C)=O)C(=O)NCc1ccccc1
inactive: Potency [1] | Potency [2] | Potency [3] | Potency [8] | Potency [5] | Potency [6] | Potency [7] | Potency [9]

CC(CCc1ccccc1)NC(C)C(O)c1ccc(O)cc1 (stereo unspecified)
inactive: Potency [1] | Potency [2] | Potency [3] | Potency [8] | Potency [5] | Potency [6] | Potency [7] | Potency [9] | Potency [10]

CO[C@]12CC[C@@]3(C[C@@H]1[C@](C)(O)C(C)(C)C)[C@@H]1Cc4ccc(O)c5c4[C@@]3(CCN1CC1CC1)[C@H]2O5
active: Potency [3] 48.1 µM | Potency [4] 30.3 µM | Potency [8] 39.6 µM | Potency [6] 38.2 µM | Potency [7] 30.3 µM

CCOC(=O)C1(c2ccccc2)CCN(CCC(C#N)(c2ccccc2)c2ccccc2)CC1
active: Potency [4] 4.73 µM | Potency [5] 18.8 µM
inactive: Potency [6] | Potency [9]

Oc1ccc(Cl)cc1Cc1ccccc1
active: Potency [2] 12.3 µM | Potency [3] 49.1 µM | Potency [7] 24.6 µM and 23.7 µM | Potency [9] 35.8 µM and 17.2 µM
inactive: Potency [1] | Potency [6] | Potency [10]

COc1ccccc1N1CCNCC1
inactive: Potency [1] | Potency [2] | Potency [3] | Potency [8] | Potency [5] | Potency [6] | Potency [7] | Potency [9] | Potency [10]
